The source of these data is paper PMC7862700, “An all-to-all approach to the identification of sequence-specific readers for epigenetic DNA modifications on cytosine”.

What all share (experiment): DAPPL (digital affinity profiling via proximity ligation, sequencing); 10 mM Tris-HCl pH 7.5, 50 mM NaCl, 1 mM DTT, 4% glycerol, room temperature, 30 min; GST-TFs on glutathione beads, 16-mer random dsDNA library, 0.1% formaldehyde crosslink after washing; high values mean tight binding
Details in all cases: protein: recombinant; tags: N-terminal GST; dsDNA, one strand shown

Assay [1] has as its target T1, FLI1 (Homo sapiens, UniProt Q01543 1-452).
T1 sequence: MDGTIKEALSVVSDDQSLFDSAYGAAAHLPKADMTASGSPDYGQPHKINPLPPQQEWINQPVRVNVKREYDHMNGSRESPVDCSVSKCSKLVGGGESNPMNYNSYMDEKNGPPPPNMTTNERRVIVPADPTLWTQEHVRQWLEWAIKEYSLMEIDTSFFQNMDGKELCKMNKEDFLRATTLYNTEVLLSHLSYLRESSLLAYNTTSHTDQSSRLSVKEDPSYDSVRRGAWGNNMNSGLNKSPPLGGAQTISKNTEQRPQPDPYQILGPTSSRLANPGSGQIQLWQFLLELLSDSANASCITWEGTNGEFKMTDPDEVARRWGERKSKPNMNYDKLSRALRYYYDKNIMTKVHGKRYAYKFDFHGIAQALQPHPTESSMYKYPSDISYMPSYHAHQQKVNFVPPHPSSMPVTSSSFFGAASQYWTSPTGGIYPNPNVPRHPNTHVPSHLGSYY
Put shortly: (§1)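 After expression in yeast as GST fusions, human transcription factors were bound to glutathione beads, DNA-barcoded and mixed with a tag-only sample. The pools were incubated with 200 nmole of a 16-mer random double-stranded DNA library in Tris/NaCl/DTT/glycerol buffer (30 min, room temperature), washed and crosslinked with 0.1% formaldehyde. Proximity ligation with BsaI/T4 ligase ran for 1 h at 37 °C, before PCR amplification and sequencing on an Illumina NextSeq500. Binding signal is a hexamer's read frequency for a factor divided by its frequency for the tag-only sample.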

Assay [2] concerns the target T2, ELK1 (Homo sapiens, UniProt P19419 1-428).
T2 sequence: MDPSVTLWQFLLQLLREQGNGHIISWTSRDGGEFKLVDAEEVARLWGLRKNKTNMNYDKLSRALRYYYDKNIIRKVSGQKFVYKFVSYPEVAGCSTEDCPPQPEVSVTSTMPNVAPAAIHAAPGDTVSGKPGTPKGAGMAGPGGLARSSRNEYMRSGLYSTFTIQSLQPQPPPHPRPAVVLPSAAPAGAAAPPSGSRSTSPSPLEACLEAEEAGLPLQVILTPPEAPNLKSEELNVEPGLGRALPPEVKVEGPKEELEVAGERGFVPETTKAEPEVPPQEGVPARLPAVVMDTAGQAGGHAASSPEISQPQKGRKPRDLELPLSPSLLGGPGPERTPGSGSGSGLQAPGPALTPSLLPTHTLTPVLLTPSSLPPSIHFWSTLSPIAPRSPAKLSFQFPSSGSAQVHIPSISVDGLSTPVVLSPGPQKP
The procedure, abridged: as §1

For assay [3], the target named is T3, GABPA (Homo sapiens, UniProt Q06546 1-454).
T3 sequence: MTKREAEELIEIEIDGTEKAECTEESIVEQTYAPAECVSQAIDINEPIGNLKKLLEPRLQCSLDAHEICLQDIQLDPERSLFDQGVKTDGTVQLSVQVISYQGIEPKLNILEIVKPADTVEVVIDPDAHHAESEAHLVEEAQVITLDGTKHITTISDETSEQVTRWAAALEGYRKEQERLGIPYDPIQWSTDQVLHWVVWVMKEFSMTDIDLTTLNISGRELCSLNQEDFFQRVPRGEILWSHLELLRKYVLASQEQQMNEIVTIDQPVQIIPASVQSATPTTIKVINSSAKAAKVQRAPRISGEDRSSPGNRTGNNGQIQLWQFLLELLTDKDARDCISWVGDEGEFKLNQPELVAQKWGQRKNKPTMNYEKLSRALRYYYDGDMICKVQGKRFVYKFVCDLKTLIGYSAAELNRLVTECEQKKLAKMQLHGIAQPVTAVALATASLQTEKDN
The procedure, abridged:
as §1

Assay [4] concerns the target T4, ERG (Homo sapiens, UniProt P11308 1-479).
T4 sequence: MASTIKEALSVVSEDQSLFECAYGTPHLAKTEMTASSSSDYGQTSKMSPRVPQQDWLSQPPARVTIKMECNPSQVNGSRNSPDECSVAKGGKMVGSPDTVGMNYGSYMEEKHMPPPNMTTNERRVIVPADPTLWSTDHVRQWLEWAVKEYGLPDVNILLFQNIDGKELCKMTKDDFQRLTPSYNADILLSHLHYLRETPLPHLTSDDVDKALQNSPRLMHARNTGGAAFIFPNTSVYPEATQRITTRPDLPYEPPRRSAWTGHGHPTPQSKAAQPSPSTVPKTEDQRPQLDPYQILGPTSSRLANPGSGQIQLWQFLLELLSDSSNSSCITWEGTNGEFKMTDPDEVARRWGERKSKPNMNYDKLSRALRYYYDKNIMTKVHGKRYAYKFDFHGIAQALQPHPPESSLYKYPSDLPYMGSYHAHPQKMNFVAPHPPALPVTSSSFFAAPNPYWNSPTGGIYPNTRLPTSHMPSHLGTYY
Put shortly:
as §1

For assay [5], the target named is ELF1 (Homo sapiens, UniProt P32519 1-619). The procedure, abridged:
as §1

Assay [6] deals with T5, EHF (Homo sapiens, UniProt Q9NZC4 1-300).
T5 sequence: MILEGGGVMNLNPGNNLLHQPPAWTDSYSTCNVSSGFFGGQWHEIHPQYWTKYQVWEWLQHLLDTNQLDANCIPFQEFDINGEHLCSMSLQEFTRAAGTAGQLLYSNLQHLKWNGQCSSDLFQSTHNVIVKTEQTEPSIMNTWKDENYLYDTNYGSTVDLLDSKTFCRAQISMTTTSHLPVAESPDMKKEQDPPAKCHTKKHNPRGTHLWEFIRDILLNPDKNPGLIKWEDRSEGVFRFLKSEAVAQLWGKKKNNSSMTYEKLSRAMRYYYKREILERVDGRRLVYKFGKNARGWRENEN
Put shortly: as §1

Assay [7] concerns the target SPI1 (Homo sapiens, UniProt P17947 1-270). The procedure, abridged: as §1
For assay [8], the target named is T6, ELK3 (Homo sapiens, UniProt P41970 1-407).
T6 sequence: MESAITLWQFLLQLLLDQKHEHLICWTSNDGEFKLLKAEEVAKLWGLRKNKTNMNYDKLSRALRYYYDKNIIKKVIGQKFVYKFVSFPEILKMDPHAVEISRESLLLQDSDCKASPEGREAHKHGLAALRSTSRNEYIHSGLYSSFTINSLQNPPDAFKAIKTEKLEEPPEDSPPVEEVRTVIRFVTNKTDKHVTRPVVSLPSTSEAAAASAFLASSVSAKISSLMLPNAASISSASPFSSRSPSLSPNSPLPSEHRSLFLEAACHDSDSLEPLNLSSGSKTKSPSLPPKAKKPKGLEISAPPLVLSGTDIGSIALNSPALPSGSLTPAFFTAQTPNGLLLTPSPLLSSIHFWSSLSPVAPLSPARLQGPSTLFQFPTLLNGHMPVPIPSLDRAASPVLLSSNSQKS
Put shortly:
as §1

In assay [9] the target is T7, FEV (Homo sapiens, UniProt Q99581 1-238).
T7 sequence: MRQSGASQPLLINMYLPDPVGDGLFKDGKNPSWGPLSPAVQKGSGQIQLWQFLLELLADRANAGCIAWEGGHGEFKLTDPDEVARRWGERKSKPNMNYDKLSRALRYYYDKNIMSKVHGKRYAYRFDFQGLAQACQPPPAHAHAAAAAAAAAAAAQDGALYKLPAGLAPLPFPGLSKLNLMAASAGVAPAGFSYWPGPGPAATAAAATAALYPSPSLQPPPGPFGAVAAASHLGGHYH
Put shortly:
as §1

The target of assay [10] is ETV5 (Homo sapiens, UniProt P41161 1-510). Put shortly:
as §1

Assay [11] addresses T8, SPIC (Homo sapiens, UniProt Q8N5J4 1-248).
T8 sequence: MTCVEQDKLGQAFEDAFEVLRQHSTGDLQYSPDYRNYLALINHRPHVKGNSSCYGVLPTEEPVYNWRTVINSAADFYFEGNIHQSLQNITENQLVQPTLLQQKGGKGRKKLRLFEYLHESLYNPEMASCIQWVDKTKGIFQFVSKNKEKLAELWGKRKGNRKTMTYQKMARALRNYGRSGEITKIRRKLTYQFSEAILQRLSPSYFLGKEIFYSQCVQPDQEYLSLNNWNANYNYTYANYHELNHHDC
Put shortly: as §1

Assay [12] addresses ELF4 (Homo sapiens, UniProt Q99607 1-663). The procedure, abridged: as §1
Assay [13] deals with ETV1 (Homo sapiens, UniProt P50549 1-477). The procedure, abridged: as §1
Chain of ETV1 (P50549 whole entry): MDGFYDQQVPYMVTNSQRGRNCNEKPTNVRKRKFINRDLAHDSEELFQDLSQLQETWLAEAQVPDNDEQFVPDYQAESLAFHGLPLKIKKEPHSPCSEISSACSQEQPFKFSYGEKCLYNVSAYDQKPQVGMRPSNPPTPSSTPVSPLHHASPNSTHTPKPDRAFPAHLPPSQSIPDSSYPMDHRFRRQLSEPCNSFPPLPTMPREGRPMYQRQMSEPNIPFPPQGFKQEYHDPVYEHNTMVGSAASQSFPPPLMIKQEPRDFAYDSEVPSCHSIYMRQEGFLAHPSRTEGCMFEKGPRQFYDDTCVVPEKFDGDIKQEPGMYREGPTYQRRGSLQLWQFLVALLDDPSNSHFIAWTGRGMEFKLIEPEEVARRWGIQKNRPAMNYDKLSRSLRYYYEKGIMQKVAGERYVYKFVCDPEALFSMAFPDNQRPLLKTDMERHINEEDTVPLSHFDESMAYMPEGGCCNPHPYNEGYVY
Assay [14] concerns the target T9, ERF (Homo sapiens, UniProt P50548 1-548).
T9 sequence: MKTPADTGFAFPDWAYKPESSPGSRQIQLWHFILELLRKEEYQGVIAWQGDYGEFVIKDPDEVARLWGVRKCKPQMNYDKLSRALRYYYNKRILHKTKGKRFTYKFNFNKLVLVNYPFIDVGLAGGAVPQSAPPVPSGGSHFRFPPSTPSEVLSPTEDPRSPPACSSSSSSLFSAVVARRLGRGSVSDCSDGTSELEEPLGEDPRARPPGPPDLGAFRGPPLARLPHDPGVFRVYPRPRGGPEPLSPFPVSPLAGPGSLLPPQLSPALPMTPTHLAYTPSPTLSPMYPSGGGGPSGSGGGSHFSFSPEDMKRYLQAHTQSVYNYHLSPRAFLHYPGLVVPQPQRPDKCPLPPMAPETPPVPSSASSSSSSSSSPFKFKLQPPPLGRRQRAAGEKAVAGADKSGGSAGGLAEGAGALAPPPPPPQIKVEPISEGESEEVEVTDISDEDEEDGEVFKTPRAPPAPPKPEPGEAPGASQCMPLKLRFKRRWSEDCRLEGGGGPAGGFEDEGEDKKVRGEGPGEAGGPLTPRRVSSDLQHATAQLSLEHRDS
Put shortly: as §1

Assay [15] has as its target T10, ETV3L (Homo sapiens, UniProt Q6ZN32 1-361).
T10 sequence: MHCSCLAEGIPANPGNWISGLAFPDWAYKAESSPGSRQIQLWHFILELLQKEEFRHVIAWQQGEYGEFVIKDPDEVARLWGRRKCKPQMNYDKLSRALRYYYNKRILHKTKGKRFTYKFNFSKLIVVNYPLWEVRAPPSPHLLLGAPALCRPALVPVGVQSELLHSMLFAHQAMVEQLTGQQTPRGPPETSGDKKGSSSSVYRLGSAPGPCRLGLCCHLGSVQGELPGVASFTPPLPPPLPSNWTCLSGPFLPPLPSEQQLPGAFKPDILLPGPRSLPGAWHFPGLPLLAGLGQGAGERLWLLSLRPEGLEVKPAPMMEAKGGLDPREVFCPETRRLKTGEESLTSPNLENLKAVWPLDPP
The procedure, abridged: as §1

Assay [16] has as its target T11, ETS2 (Homo sapiens, UniProt P15036 1-469).
T11 sequence: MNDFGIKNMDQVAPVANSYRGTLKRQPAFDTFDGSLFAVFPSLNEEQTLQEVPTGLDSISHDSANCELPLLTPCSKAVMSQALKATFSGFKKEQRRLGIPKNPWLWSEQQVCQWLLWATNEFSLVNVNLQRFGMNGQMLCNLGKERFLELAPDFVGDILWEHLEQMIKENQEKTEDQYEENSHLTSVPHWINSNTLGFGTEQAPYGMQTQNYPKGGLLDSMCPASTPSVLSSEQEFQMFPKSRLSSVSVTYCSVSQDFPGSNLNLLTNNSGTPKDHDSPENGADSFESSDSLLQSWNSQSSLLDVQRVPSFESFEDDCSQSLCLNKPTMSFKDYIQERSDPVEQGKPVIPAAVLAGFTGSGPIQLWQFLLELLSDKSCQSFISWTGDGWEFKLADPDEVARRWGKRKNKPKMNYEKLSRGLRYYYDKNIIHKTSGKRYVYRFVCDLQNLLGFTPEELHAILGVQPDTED
Put shortly: as §1

The target of assay [17] is T12, ELF5 (Homo sapiens, UniProt Q9UKW6-2 1-255).
T12 sequence: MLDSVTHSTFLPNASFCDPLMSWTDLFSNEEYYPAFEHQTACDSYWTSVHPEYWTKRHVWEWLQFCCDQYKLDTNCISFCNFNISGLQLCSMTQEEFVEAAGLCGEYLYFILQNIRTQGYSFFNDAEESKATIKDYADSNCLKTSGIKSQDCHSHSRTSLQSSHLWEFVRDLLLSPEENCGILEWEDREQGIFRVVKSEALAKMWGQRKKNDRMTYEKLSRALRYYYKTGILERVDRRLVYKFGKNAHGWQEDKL
The procedure, abridged: as §1

The target in assay [18] is T13, ETV3 (Homo sapiens, UniProt P41162-2 1-143).
T13 sequence: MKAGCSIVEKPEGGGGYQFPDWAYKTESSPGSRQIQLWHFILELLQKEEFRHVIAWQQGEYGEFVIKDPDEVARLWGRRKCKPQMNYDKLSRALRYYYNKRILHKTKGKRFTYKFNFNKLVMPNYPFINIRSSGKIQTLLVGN
Put shortly: as §1

Assay [19] has as its target ETV6 (Homo sapiens, UniProt P41212 1-452). Put shortly: as §1

Chain of ETV6 (P41212 whole entry): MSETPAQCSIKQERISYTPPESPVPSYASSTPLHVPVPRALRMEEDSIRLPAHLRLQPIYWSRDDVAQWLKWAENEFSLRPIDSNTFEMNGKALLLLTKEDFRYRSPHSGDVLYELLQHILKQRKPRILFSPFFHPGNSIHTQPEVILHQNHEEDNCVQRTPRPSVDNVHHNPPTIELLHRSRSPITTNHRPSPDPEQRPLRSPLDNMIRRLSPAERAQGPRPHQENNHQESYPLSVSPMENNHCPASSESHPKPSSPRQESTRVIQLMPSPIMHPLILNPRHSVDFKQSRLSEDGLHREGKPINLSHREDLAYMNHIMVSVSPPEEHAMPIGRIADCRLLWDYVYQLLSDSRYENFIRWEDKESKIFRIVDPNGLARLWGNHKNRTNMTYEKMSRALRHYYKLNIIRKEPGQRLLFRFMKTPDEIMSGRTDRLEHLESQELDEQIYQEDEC
Chain of ETV5 (P41161 whole entry): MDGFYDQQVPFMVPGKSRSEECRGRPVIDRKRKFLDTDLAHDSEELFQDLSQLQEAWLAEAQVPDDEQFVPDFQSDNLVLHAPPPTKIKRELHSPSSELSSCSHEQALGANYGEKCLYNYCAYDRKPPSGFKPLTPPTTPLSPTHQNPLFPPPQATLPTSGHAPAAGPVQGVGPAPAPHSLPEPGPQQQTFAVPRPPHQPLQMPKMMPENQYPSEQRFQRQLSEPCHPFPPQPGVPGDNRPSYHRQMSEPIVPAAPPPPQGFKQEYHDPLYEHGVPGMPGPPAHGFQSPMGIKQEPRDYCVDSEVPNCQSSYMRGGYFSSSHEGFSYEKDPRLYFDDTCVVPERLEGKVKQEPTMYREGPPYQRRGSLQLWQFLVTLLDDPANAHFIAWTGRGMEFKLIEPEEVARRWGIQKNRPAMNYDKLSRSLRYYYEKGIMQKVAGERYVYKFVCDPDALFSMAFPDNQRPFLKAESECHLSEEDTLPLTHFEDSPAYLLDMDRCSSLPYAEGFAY
Chain of ELF1 (P32519 whole entry): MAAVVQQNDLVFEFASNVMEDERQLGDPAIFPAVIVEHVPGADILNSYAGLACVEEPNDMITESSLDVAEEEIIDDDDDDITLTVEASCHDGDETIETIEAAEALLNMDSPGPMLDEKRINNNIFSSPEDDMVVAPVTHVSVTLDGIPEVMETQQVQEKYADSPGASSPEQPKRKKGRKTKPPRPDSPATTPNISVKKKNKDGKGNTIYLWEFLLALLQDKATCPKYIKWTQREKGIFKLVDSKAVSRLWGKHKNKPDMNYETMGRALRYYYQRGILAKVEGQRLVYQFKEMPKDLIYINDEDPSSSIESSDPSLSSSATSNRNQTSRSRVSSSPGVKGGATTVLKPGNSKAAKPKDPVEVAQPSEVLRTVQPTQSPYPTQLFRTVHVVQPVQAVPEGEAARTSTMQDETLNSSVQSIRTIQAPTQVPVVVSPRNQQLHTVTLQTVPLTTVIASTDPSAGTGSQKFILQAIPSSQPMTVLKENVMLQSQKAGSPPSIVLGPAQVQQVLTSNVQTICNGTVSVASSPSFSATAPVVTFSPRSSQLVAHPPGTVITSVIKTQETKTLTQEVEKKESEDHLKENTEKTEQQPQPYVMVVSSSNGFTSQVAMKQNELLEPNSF
Chain of ELF4 (Q99607 whole entry): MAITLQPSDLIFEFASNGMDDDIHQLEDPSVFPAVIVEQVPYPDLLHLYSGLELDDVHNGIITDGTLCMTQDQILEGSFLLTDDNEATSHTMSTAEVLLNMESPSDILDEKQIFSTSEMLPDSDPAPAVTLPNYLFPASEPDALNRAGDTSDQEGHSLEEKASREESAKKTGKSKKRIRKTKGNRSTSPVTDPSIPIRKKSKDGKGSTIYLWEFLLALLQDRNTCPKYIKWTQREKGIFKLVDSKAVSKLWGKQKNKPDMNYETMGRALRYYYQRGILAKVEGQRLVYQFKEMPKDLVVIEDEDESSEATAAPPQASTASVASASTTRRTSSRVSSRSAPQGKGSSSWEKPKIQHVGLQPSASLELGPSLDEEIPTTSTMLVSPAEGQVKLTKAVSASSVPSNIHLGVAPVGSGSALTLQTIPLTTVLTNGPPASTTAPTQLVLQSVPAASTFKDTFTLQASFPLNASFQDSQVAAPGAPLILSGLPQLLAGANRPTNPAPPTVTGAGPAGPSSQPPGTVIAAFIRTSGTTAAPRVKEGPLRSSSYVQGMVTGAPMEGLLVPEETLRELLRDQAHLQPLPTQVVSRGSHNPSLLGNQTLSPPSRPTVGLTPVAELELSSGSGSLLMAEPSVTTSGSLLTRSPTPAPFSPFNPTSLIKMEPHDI

Regarding GCCGCC, the binding signal is 1.21 fold enrichment (6-mer frequency, TF over GST control) in [1]; 1.1 fold enrichment (6-mer frequency, TF over GST control) in assay [2]; 1.16 fold enrichment (6-mer frequency, TF over GST control) in assay [3]; 1.02 fold enrichment (6-mer frequency, TF over GST control) in assay [4]; 1 fold enrichment (6-mer frequency, TF over GST control) in assay [5]; 1.05 fold enrichment (6-mer frequency, TF over GST control) in assay [6]. Besides, the binding signal in [7] is 1.13 fold enrichment (6-mer frequency, TF over GST control); in [8] it was 1.15 fold enrichment (6-mer frequency, TF over GST control); in [9] it was 1.05 fold enrichment (6-mer frequency, TF over GST control); in assay [10], 1.04 fold enrichment (6-mer frequency, TF over GST control); in [11], 1.03 fold enrichment (6-mer frequency, TF over GST control); in [12], 1.08 fold enrichment (6-mer frequency, TF over GST control). Also, the binding signal in assay [13] was 1.12 fold enrichment (6-mer frequency, TF over GST control); in assay [14] it was 1.03 fold enrichment (6-mer frequency, TF over GST control); in assay [15], 1 fold enrichment (6-mer frequency, TF over GST control); in assay [16] it was 1.01 fold enrichment (6-mer frequency, TF over GST control); in assay [17], 1.01 fold enrichment (6-mer frequency, TF over GST control); in assay [18] it was 1.11 fold enrichment (6-mer frequency, TF over GST control). Further, the binding signal in assay [19] is 1.02 fold enrichment (6-mer frequency, TF over GST control).
